Consider 9 compounds from PubChem BioAssay (NCI).

Test systems include SK-MEL-2 melanoma; EKVX NSCLC; SN12C renal; UO-31 renal; TK-10 renal; ACHN renal; CAKI-1 renal; A498 renal; CCRF-CEM leukemia; SR leukemia; RPMI-8226 leukemia; OVCAR-8 ovarian; OVCAR-5 ovarian; OVCAR-4 ovarian; SK-OV-3 ovarian; OVCAR-3 ovarian; HS 578T breast; NCI/ADR-RES ovarian; IGROV1 ovarian; MOLT-4 leukemia.
Holding throughout (test): NCI-60 one-dose screen, 48 h (100 = growth as untreated, 0 = no growth, -100 = all killed)
Details in all cases: 10 µM unless noted

This is part of a sample that, as a whole, favours compounds with a hit. Of some 83,000 tested, about 20% had one in any assay.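 Single-dose data. Exposure time 48 hours. Values below 10 considered active.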 Values without a mark were called inactive. Active and inactive are the calls of the source.

Turning to `CSc1ccc(/C=C2\C=C(CC(=O)NCc3ccc(C(=O)c4ccccc4)cc3)c3cc(F)ccc32)cc1`, the growth with SK-MEL-2 melanoma was -3.62% (active); in the test with EKVX NSCLC it was 25.5%; in the test on SN12C renal, 9.57% (active); in the test with UO-31 renal, 26.6%; in the test with TK-10 renal it was 13.8%; in the test with ACHN renal, 2.09% (active). Moreover, the growth was 7.79% (active) in the test on CAKI-1 renal; -10.5% (active) with A498 renal; 11.5% in the test on CCRF-CEM leukemia; 10.3% in the test on SR leukemia; 15.2% in the test with RPMI-8226 leukemia; 1.81% (active) in the test with OVCAR-8 ovarian. Further, the growth was 25.2% in the test with OVCAR-5 ovarian; 10.9% in the test with OVCAR-4 ovarian; -34.4% (active) with SK-OV-3 ovarian; -60.1% (active) in the test with OVCAR-3 ovarian; 2.68% (active) with HS 578T breast; -34.6% (active) in the test with NCI/ADR-RES ovarian.

As to `Cc1[nH]c2ccccc2c1C1=CC(=O)C=CC1=O`, the growth in the test on SK-MEL-2 melanoma is 93.7%; with EKVX NSCLC, 107%; in the test on SN12C renal it was 90.8%; in the test with UO-31 renal it was 59.5%; in the test with TK-10 renal, 92.2%; with ACHN renal it was 58.7%. For the same compound, the growth was 96.8% in the test on CAKI-1 renal; 121% in the test on A498 renal; 28.4% in the test on CCRF-CEM leukemia; 12.2% with SR leukemia; 89.3% in the test with OVCAR-8 ovarian; 103% with OVCAR-5 ovarian. Further, the growth with OVCAR-4 ovarian was 85.6%; in the test with SK-OV-3 ovarian, 120%; in the test with IGROV1 ovarian, 79.6%; with OVCAR-3 ovarian it was 36.7%; with HS 578T breast, 99.7%; with NCI/ADR-RES ovarian, 77%.

As for `O/N=C/c1ccncc1`, the growth in the test on SK-MEL-2 melanoma was 112%; in the test with EKVX NSCLC, 100%; in the test with SN12C renal, 121%; in the test with UO-31 renal it was 102%; in the test on TK-10 renal, 100%; in the test on ACHN renal, 109%. Further, the growth in the test on CAKI-1 renal was 84.3%; in the test with A498 renal it was 101%; in the test on CCRF-CEM leukemia, 95.5%; in the test on SR leukemia, 107%; in the test with RPMI-8226 leukemia it was 94%; in the test with OVCAR-8 ovarian, 107%. The growth in the test on OVCAR-5 ovarian is 116%; with SK-OV-3 ovarian it was 100%; with IGROV1 ovarian, 114%; with OVCAR-3 ovarian it was 113%; in the test on HS 578T breast, 107%; in the test with NCI/ADR-RES ovarian it was 105%.

For the compound `Clc1cc(Cl)cc(-c2cnc3nonc3n2)c1`, the growth in the test with SK-MEL-2 melanoma is 98.5%; in the test with EKVX NSCLC, 102%; with SN12C renal it was 99.4%; in the test with UO-31 renal it was 62.3%; in the test with TK-10 renal it was 79.9%; in the test with ACHN renal, 72.6%. For the same compound, the growth is 93.5% with CAKI-1 renal; 100% with A498 renal; 50.5% in the test on CCRF-CEM leukemia; 93.2% in the test with SR leukemia; 94.2% with OVCAR-8 ovarian; 93.7% in the test with OVCAR-5 ovarian. For the same compound, the growth in the test with OVCAR-4 ovarian was 85.5%; in the test with SK-OV-3 ovarian, 96.4%; in the test with IGROV1 ovarian it was 94.9%; in the test with OVCAR-3 ovarian, 36%; in the test with HS 578T breast, 102%.

As to `CCOC(=O)CCN(CCC(=O)OCC)c1ccccc1`, the growth is 96.7% with SK-MEL-2 melanoma; 115% with EKVX NSCLC; 110% with SN12C renal; 77.8% in the test on UO-31 renal; 101% in the test with TK-10 renal; 100% in the test with ACHN renal. Moreover, the growth in the test on CAKI-1 renal was 116%; in the test on A498 renal, 127%; with CCRF-CEM leukemia, 61.7%; in the test on SR leukemia it was 104%; in the test with OVCAR-8 ovarian, 94.5%; in the test with OVCAR-5 ovarian, 92.2%. The growth in the test with OVCAR-4 ovarian is 113%; in the test on SK-OV-3 ovarian it was 87.1%; in the test on IGROV1 ovarian, 87.4%; in the test on OVCAR-3 ovarian, 85.2%; in the test with HS 578T breast, 106%; with NCI/ADR-RES ovarian it was 105%.

`O=C(O)C(CCc1ccccc1)NCc1ccccc1` (configuration not stated): the growth was 94.9% in the test with SK-MEL-2 melanoma; 102% in the test on EKVX NSCLC; 93% in the test on SN12C renal; 77.8% with UO-31 renal; 91% with TK-10 renal; 95.8% in the test with ACHN renal. The growth in the test with CAKI-1 renal is 100%; in the test with A498 renal, 86.2%; with MOLT-4 leukemia it was 108%; in the test with SR leukemia, 106%; with OVCAR-8 ovarian, 106%; with OVCAR-5 ovarian, 93.5%. The growth in the test on OVCAR-4 ovarian is 78.5%; in the test on SK-OV-3 ovarian, 98.5%; in the test on OVCAR-3 ovarian it was 100%; in the test with HS 578T breast it was 99.4%; in the test on NCI/ADR-RES ovarian, 93.7%.

With `COc1ccc(C2NC(=O)c3cc4c(cc3N2)OCO4)cc1` (configuration not stated), the growth was 10.5% with SK-MEL-2 melanoma; 58.1% in the test on EKVX NSCLC; 31.6% in the test on SN12C renal; 67.3% with UO-31 renal; 52.8% in the test on TK-10 renal; 46.3% with ACHN renal. Besides, the growth is 55.2% with CAKI-1 renal; 8.76% (active) with A498 renal; 14.8% with CCRF-CEM leukemia; 27.8% in the test with RPMI-8226 leukemia; 22.3% in the test with OVCAR-8 ovarian; 45.3% in the test with OVCAR-5 ovarian. For the same compound, the growth with OVCAR-4 ovarian is 59.5%; in the test on SK-OV-3 ovarian, -7.72% (active); with IGROV1 ovarian, 42.8%; in the test with OVCAR-3 ovarian, -45.9% (active); in the test on HS 578T breast it was 16.4%; in the test on NCI/ADR-RES ovarian, 3.94% (active).

With `Nc1cc(C(=O)O)cc(C(=O)O)c1`, the growth is 89.6% in the test on SK-MEL-2 melanoma; 105% in the test with EKVX NSCLC; 96.3% in the test with SN12C renal; 84.8% in the test with UO-31 renal; 101% in the test on TK-10 renal; 109% in the test with ACHN renal. Also, the growth in the test on CAKI-1 renal is 104%; in the test with A498 renal, 98%; with MOLT-4 leukemia, 90.1%; in the test on SR leukemia, 75.3%; in the test on OVCAR-8 ovarian, 99.3%; in the test on OVCAR-5 ovarian, 105%. In addition, the figures for the growth in the test on SK-OV-3 ovarian, in the test on IGROV1 ovarian and in the test with HS 578T breast were 97%, 102% and 113%, respectively.

Regarding `COc1ccc(C(=O)C(CN(C)C)c2ccc(OC)cc2)cc1` (configuration not stated), the growth with SK-MEL-2 melanoma was 75.1%; in the test with EKVX NSCLC, 90.7%; in the test on SN12C renal it was 62.5%; with UO-31 renal, 67.9%; with TK-10 renal, 52%; in the test on ACHN renal, 54.1%. For the same compound, the growth with CAKI-1 renal was 73.9%; in the test with A498 renal, 64.4%; in the test on CCRF-CEM leukemia it was 3.8% (active); with SR leukemia, 0.837% (active); in the test with RPMI-8226 leukemia, 1.35% (active); in the test with OVCAR-8 ovarian, 42.2%. Moreover, the growth was 73.1% in the test with OVCAR-4 ovarian; 98.8% with SK-OV-3 ovarian; 86.9% in the test on IGROV1 ovarian; -4.36% (active) with OVCAR-3 ovarian; 92.2% with HS 578T breast; 67.3% in the test with NCI/ADR-RES ovarian.
